{"source": "PubChem BioAssay (NCATS)", "note": "Records with an inconclusive call do not appear. Values without a mark were called inactive. The source made the active and inactive calls. Calls follow the shape of the dose curve; as a rule, active = well fitted curve in either direction with a large enough effect (not every such curve was filed as active); inconclusive = small, poorly fitted or top-dose-only effect, or another doubt; inactive = flat fitted curve, though single readings scatter.", "data": [{"experiment": "NFAT Signaling Pathway (AID 444);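 also: carbachol stimulus at about its EC50 of 1 µM final; % is scaled to controls: 0 for no effect and ±100 for the full control effect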", "settings": "Jurkat NFAT-bla M1, carbachol, beta-lactamase ratio, 5 h; at 17.2 µM (top of the series) unless noted", "summary_of_the_method": "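Jurkat cells carrying an NFAT-driven β-lactamase reporter and co-transfected muscarinic M1 receptor were treated with compound plus carbachol (1 uM final, an EC50 level) for 5 h at 37 °C. CCF4 loading followed for 1 h at RT; 460/530 nm ratio gave %activity.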", "values": [{"compound": "Cn1cc(Cl)nc1C(O)c1ccccc1", "note": "(stereo not given)", "activity change, negative = inhibition": "-2.26%"}, {"compound": "CC(C)Cc1[nH]c(=O)c(C#N)c2c1COC(C)(C)C2", "activity change, negative = inhibition": "17.3%"}, {"compound": "Cc1ccc(NC(=O)c2cc(N3CCOCC3)nc3ccccc23)cc1", "activity change, negative = inhibition": "19.3%"}, {"compound": "CCOC(=O)C(OC(=O)c1sc(=S)n(C)c1C)C(C)=O", "note": "(stereo not given)", "activity change, negative = inhibition": "6.69%"}, {"compound": "CC(C)N1CCc2c(sc(N)c2C#N)C1", "activity change, negative = inhibition": "-22.4%"}, {"compound": "O=c1[nH]nc2n1CCCCC2", "activity change, negative = inhibition": "9.36%"}, {"compound": "CCOc1ccc(N=C2C(=O)N(CN3CCOCC3)c3ccccc32)cc1", "activity change, negative = inhibition": "6.57%"}, {"compound": "Cn1ncc(N=Cc2c(O)ccc3ccccc23)c1C(=O)N1CCOCC1", "activity change, negative = inhibition": "-28.4%"}, {"compound": "CC1(C)Cc2c(c(-c3ccccc3Cl)[nH]c(=O)c2C#N)CO1", "activity change, negative = inhibition": "-5.06%"}, {"compound": "CC1CC(C(F)(F)F)n2ncnc2N1", "note": "(stereo not given)", "activity change, negative = inhibition": "-3.22%"}, {"compound": "Cc1nc2c(=O)n(C)c(=O)[nH]c2n1Cc1ccccc1", "activity change, negative = inhibition": "14.6%"}, {"compound": "CN1CCC2(CC1)C1CN(C)CC=C1C(C#N)=C(N)C2(C#N)C#N", "note": "(stereo not given)", "activity change, negative = inhibition": "13.7%"}, {"compound": "O=C(CCC(=O)CCN1CCCCC1)CCN1CCCCC1", "activity change, negative = inhibition": "-120% (active)"}, {"compound": "CC1(C(=O)CSc2n[nH]c(-c3ccccc3Cl)n2)CCC(=O)O1", "note": "(stereo not given)", "activity change, negative = inhibition": "4.32%"}, {"compound": "Cc1ccc(-n2[nH]c(C)c(C=Nc3cc(C)ccn3)c2=O)cc1", "activity change, negative = inhibition": "-2.28%"}, {"compound": "COc1cccc(/C(O)=C2\\C(=O)C(=O)N(c3ccccn3)C2c2ccccc2OC)c1", "note": "(stereo not given)", "activity change, negative = inhibition": "11.4%"}, {"compound": "CCCNc1ncnc2c1cnn2-c1ccc(OC)cc1", "activity change, negative = inhibition": "3.93%"}, {"compound": "Cc1ccc(OCC(=O)NCC(=O)n2nc(C)cc2C)cc1", "activity change, negative = inhibition": "-11.6%"}, {"compound": "CC/C(C)=C1\\SC(N2CCN(C(C)=O)CC2)=NC1=O", "activity change, negative = inhibition": "5.99%"}, {"compound": "CCN(CC)c1nc(C)c2c(c1C#N)CC(C)(C)OC2", "activity change, negative = inhibition": "-24.4%"}, {"compound": "Cc1nc(NCCCO)c(C#N)c2c1COC(C)(C)C2", "activity change, negative = inhibition": "1.02%"}, {"compound": "O=C(NCCN1CCOCC1)c1ccc(=O)oc1", "activity change, negative = inhibition": "8.89%"}, {"compound": "O=C(c1ccc(-n2cnnn2)cc1)N1CCOCC1", "activity change, negative = inhibition": "-0.0644%"}, {"compound": "CCc1nc(SCc2cccnc2)c(C#N)cc1C", "activity change, negative = inhibition": "-24.2%"}, {"compound": "C1CNCCNCCCNCCNC1", "activity change, negative = inhibition": "2.39%"}, {"compound": "CCOC(=O)C1=C(N)n2c(s/c(=C\\c3ccco3)c2=O)=C(C(=O)OC(C)C)C1c1ccco1", "note": "(stereo not given)", "activity change, negative = inhibition": "-23.7%"}, {"compound": "CC(C)CCNc1nc2c(cc1C#N)COC(C)(C)C2", "activity change, negative = inhibition": "4.17%"}, {"compound": "Cn1c(=O)c2c(nc(NCc3ccc4c(c3)OCO4)n2Cc2ccccc2F)n(C)c1=O", "activity change, negative = inhibition": "-14%"}, {"compound": "Cc1cc(C)n(-c2c(F)c(F)c(CN3CCCCC3)c(F)c2F)n1", "activity change, negative = inhibition": "-27.9%"}, {"compound": "COc1ccc(C2(CN(C(C)=O)C(C)=O)CCCC2)cc1OC", "activity change, negative = inhibition": "4.27%"}, {"compound": "COc1ccc(CCNC2CC(C)N(C)CC2C)cc1OC", "note": "(stereo not given)", "activity change, negative = inhibition": "-14.9%"}, {"compound": "N#CC1=C(N)N2C(=C(C#N)C1c1ccccc1)Sc1ccccc12", "note": "(stereo not given)", "activity change, negative = inhibition": "-26.8%"}, {"compound": "O=C1C2CC=C(Cl)CC2C(=O)N1CNc1ccccn1", "note": "(stereo not given)", "activity change, negative = inhibition": "-12.9%"}, {"compound": "CCc1nc2n[nH]c(N)c2c2c1CCCC2", "activity change, negative = inhibition": "1.69%"}, {"compound": "COc1ccc[nH]c1=O", "activity change, negative = inhibition": "-4.63%"}, {"compound": "COc1ccc(C(C)=O)cc1CSCCC(=O)O", "activity change, negative = inhibition": "2.2%"}, {"compound": "COC(=O)c1[nH]c2cc(OC)ccc2c1NC(=O)CN1CCC(C(N)=O)CC1", "activity change, negative = inhibition": "-2.98%"}, {"compound": "CCOCCn1c(SC)nc2c1c(=O)[nH]c(=O)n2C", "activity change, negative = inhibition": "-1.92%"}, {"compound": "CCOc1ccc(C2/C(=C(/O)c3ccc(OC)cc3)C(=O)C(=O)N2c2cc(C)on2)cc1OC", "note": "(stereo not given)", "activity change, negative = inhibition": "-0.187%"}, {"compound": "c1csc(Cc2nn3c(-c4ccncc4)nnc3s2)c1", "activity change, negative = inhibition": "5.73%"}]}]}
